Laboratory results from PubChem BioAssay (Tox21).
Inconclusive results are not listed. The source made the active and inactive calls. Unless noted, the call rests on the fitted dose curve; in most records, active means well fitted curve in the direction sought with a large enough effect in the repeat runs; inconclusive means weak or mixed curves; inactive means no such curve, though single readings can be large; an effect the other way counts as inactive or inconclusive.

Columns and labels:
[1] = target: Aromatase (Homo sapiens) (UniProt P11511); assay: qHTS assay to identify aromatase inhibitors (AID 743083); further: nearly all actives have a fitted effect of over 55% in size; further: potency means the concentration at half of the fitted maximal effect
Aromatase (Homo sapiens), sequence (P11511 whole entry, looked up): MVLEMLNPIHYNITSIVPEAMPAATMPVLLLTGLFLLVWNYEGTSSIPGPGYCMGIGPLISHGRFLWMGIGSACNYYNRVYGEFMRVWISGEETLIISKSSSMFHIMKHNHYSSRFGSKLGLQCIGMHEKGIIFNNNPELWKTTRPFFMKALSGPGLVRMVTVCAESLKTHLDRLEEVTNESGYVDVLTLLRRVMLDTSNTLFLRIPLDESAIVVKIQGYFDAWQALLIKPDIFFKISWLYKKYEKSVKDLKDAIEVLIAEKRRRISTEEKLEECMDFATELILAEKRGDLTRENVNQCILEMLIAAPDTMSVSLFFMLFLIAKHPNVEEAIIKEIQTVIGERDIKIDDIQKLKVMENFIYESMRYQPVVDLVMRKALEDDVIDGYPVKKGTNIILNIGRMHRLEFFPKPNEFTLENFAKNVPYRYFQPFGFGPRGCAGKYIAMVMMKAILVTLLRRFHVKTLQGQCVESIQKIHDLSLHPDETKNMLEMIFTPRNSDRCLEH

[2] = target: Aryl hydrocarbon receptor (Homo sapiens) (UniProt P35869); assay: qHTS assay to identify small molecule that activate the aryl hydrocarbon receptor (AhR) signaling pathway (AID 743085);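 further: HG2L7.5c1 human HepG2 liver cells with stably integrated DRE-driven firefly reporter; nearly all actives have a fitted effect of over 15% in size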
Aryl hydrocarbon receptor (Homo sapiens), sequence (P35869 whole entry, looked up): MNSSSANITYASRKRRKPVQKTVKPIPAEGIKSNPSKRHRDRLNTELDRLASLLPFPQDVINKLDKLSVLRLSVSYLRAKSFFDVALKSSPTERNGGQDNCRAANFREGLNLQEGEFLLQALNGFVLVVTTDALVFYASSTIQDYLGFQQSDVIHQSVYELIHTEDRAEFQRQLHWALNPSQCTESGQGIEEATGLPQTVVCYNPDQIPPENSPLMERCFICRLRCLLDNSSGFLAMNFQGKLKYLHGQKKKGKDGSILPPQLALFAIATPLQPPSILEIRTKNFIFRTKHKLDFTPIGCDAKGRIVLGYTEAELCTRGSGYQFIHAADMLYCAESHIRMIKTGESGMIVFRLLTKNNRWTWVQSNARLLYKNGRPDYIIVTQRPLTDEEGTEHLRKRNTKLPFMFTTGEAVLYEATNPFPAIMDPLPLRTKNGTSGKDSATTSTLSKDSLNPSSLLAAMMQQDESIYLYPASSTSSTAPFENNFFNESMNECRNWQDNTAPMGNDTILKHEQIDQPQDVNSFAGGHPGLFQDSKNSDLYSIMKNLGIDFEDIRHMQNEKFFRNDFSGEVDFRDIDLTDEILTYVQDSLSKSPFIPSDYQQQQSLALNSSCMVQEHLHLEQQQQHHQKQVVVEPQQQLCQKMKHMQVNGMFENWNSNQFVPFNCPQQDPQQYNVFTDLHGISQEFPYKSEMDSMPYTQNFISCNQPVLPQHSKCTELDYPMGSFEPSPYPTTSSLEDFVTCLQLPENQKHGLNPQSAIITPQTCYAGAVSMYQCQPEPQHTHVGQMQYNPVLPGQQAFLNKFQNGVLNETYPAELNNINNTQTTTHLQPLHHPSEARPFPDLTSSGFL
Summary of the method: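 A multiplexed format paired cell viability (CellTiter-Fluor fluorescence) with AhR-dependent luciferase output (ONE-Glo luminescence) in the same wells of HepG2 DRE-luc cells after 24 h compound exposure at 37C.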

[3] = qHTS assay to identify small molecule antagonists of the retinoic acid receptor (RAR) signaling pathway (AID 1159552; further: nearly all actives have a fitted effect of over 50% in size; further: potency means the concentration at half of the fitted maximal effect)
Summary of the method: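 Antagonism of retinol-induced RARE reporter activity was measured in C3RL4 cells. Exposure to compounds and 1 uM final retinol lasted 6 hr at 37 C, with luminescence as endpoint.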

[4] = qHTS assay to identify small molecule agonists of H2AX (AID 1224845; active means well fitted activation curve with a large enough effect in the signal ratio in the repeat runs, not every such curve was filed as active; the % refers to the signal ratio; further: potency means the concentration at half of the fitted maximal effect)
Summary of the method: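 Wild-type CHO-K1 cells plated overnight, then exposed 3 hr at 37C to compounds at 15 concentrations (0.76% DMSO). Lysed, then HTRF anti-pH2AX(S139)-cryptate/anti-H2AX-d2 detection after 24 hr at room temperature; emissions 665 and 620 nm.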

[5] = A CellTox Green Cytotoxicity Assay to monitor cytotoxicity in HepG2 cells - 0 hour (AID 1224882); further: nearly all actives have a fitted effect of over 35% in size; further: potency means the concentration at half of the fitted maximal effect
Summary of the method: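 First, HepG2 cells (600/well) mixed with reagent were plated; second, after 5 h at 37 C they received compounds via pintool; third, fluorescence was measured at 0 h through 40 h at 8 h intervals.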

[6] = qHTS assay to identify small molecule HDAC inhibitors (AID 1259364);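 further: wild-type HCT-116 cells with endogenous class I/II HDAC activity; top concentration of the series differs between compounds; nearly all actives have a fitted effect of over 45% in size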
Summary of the method: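 Quantitative high-throughput format: overnight-seeded HCT-116 cells got compounds for 2 hr at 37C; HDAC-Glo I/II reagent added, 30 min RT, luminescence measured.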

[7] = qHTS assay to identify small molecule agonists of the sonic hedgehog signaling (Shh) pathway (AID 1259368; calls by dose curve;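 further: NIH/3T3-derived 3T3Gli1-Luc cells carrying a stable Gli1-driven firefly luciferase reporter; nearly all actives have a fitted effect of over 15% in size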)
Summary of the method: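 Quantitative high-throughput format using a Gli1-driven firefly luciferase reporter line derived from NIH/3T3 cells. After a 24 hr compound treatment at 37 C and 5% CO2, luminescence reported Gli1 response element activity.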

[8] = Caspase-3/7 induction in HepG2 cells by small molecules, qHTS assay (AID 1346978); further: nearly all actives have a fitted effect of over 15% in size
Summary of the method: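 Wild-type HepG2 cells (2,000/well) were settled 5 h at 37 C, 5% CO2, then exposed to compounds in DMSO for 17 h. Caspase-3/7 activity was read by luminescence 30 min after adding Caspase-Glo 3/7 reagent at room temperature.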

[9] = Caspase-3/7 induction in CHO-K1 cells by small molecules, qHTS assay (AID 1346980); further: nearly all actives have a fitted effect of over 15% in size
Summary of the method: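 Wild-type cells were seeded at 1,500 per well and settled 5 hr at 37 C, 5% CO2, then exposed to DMSO-dissolved compounds for 17 hr. Caspase-Glo 3/7 reagent was added, and luminescence was read after 30min at room temperature.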

[10] = target: Acetylcholinesterase (Homo sapiens) (UniProt P22303); assay: Acetylcholinesterase (AChE) small molecule antagonists: colormetric cell-based qHTS assay (AID 1347395; calls by dose curve; further: nearly all actives have a fitted effect of over 30% in size)
Acetylcholinesterase (Homo sapiens), sequence (P22303 whole entry, looked up): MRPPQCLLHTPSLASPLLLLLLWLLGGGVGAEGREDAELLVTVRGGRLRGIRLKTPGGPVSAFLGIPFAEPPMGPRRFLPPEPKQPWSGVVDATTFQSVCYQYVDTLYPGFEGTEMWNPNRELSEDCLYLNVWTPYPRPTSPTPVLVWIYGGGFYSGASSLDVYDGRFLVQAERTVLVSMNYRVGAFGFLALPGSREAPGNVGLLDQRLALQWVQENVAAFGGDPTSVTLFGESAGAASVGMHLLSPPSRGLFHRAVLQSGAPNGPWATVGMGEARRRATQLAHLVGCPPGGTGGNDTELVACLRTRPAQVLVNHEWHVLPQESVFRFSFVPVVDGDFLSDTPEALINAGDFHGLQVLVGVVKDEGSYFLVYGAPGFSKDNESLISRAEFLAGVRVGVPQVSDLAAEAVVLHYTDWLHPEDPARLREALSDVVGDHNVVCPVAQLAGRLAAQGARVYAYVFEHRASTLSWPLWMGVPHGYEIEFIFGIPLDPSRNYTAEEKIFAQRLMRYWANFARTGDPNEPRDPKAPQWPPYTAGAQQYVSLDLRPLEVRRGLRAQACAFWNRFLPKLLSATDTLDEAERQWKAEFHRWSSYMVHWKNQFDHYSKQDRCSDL
Summary of the method: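 Homogeneous whole-cell format. SH-SY5Y cells seeded overnight, dosed with compound (30 min, 37 C, 5% CO2), then given DTNB/acetylthiocholine cocktail for 90 min at 37 C; colorimetric signal.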

[11] = target: Acetylcholinesterase (Homo sapiens) (UniProt P22303); assay: Acetylcholinesterase (AChE) small molecule antagonists: enzyme-based qHTS assay (AID 1347397; calls by dose curve; further: nearly all actives have a fitted effect of over 55% in size; further: potency means the concentration at half of the fitted maximal effect); conditions: Potency: AChE enzyme activity inhibition; outcome: AChE enzyme activity inhibition
Summary of the method: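 Tox21 library chemicals are tested in qHTS format against recombinant human AChE. The enzyme, dispensed at 50 mU/mL, sits with compound for 30 min at room temperature. A DTNB–acetylthiocholine cocktail follows, and colour is read after 10 min.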

[12] = target: Acetylcholinesterase (Homo sapiens) (UniProt P22303); assay: Acetylcholinesterase (AChE) small molecule antagonists: fluorescence cell-based qHTS assay (AID 1347398; calls by dose curve; further: nearly all actives have a fitted effect of over 50% in size); conditions: Potency: AChE activity; outcome: AChE activity
Summary of the method: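 Cellular AChE inhibition: SH-SY5Y cells treated with test chemical for 30 min at 37 C, then acetylthiocholine hydrolysis followed over 40 min at room temperature via thiocholine-reactive Thiolite Green fluorescence (490/520 nm).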

[13] = target: Acetylcholinesterase (Homo sapiens) (UniProt P22303); assay: Acetylcholinesterase (AChE) small molecule antagonists: enzyme-based qHTS assay with human liver microsomes (AID 1347399; calls by dose curve; further: nearly all actives have a fitted effect of over 60% in size); conditions: Potency: qHTS inhibition; outcome: qHTS inhibition
Summary of the method: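 Recombinant human AChE (50 mU/mL in the enzyme mix) and human liver microsomes (0.25 mg/mL final) were preincubated with compound and NADPH (0.25 mg/mL final) for 30 min at 37 C. Acetylthiocholine/DTNB was then added; thiocholine was read colorimetrically after 10 min at room temperature.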

[14] = qHTS assay to identify small molecule antagonists of the estrogen related receptor (ERR) signaling pathway - cell viability counter screen (AID 1224818);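 further: viability measured after 17.5 h of compound exposure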
Summary of the method: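 Quantitative high-throughput viability counter screen in ERR cells. Compounds (DMSO) incubated 17.5 h at 37 C; read-out was CellTiter-Fluor fluorescence.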

[15] = qHTS assay to identify small molecule antagonists of the estrogen related receptor (ERR) signaling pathway (AID 1224819; further: nearly all actives have a fitted effect of over 50% in size; further: potency means the concentration at half of the fitted maximal effect;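 on activity change, negative = inhibition: luminescence from an ERR-driven luciferase reporter measured with One-Glo reagent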)
Summary of the method: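 ERR reporter cell line (NTP) plated at 2,000 cells/well, settled 6 h at 37C/5% CO2, then exposed to LOPAC compounds for 18 h at 37C. One-Glo luciferase luminescence read after 30 min at room temperature.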

[16] = qHTS assay to identify small molecule agonists of the estrogen related receptor (ERR) signaling pathway (AID 1224820)
Summary of the method: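 An ERR cell line provided by NTP was seeded at 2,000 cells per well and allowed to settle for 6 h before compounds in DMSO were added. After 18 h at 37 C, luciferase activity was measured by One-Glo luminescence.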

[17] = tested on: estrogen-related receptor alpha (ERRalpha) with PGC-1alpha coactivator, human; assay: qHTS assay to identify small molecule antagonists of the estrogen related receptor signaling pathway with the pleiotropic PPARgamma coactivator (PGC) (AID 1224821; calls by dose curve; further: nearly all actives have a fitted effect of over 50% in size; further: potency means the concentration at half of the fitted maximal effect;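 on activity change, negative = inhibition: lower luminescence signal means antagonism of PGC/ERR signalling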)
Summary of the method: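 A PGC/ERR cell line supplied by NTP is seeded, allowed 6 h at 37 C, and treated with test compounds in DMSO for 18 h. Signal is then measured as luciferase luminescence using One-Glo.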

[18] = qHTS assay to identify small molecule antagonists of the estrogen related receptor signaling pathway with the pleiotropic PPARgamma coactivator (PGC) cell viability counter screen (AID 1224822)
Summary of the method: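 Cytotoxicity in the PGC/ERR cell line is assessed with CellTiter-Fluor, read as fluorescence intensity 30 min after reagent addition, following 17.5 h compound treatment at 37 C.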

[19] = qHTS assay to identify small molecule agonists of the estrogen related receptor signaling pathway with the pleiotropic PPARgamma coactivator (PGC) (AID 1224823)
Summary of the method: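 Compounds dissolved in DMSO are added by pin tool to PGC/ERR cells that have settled for 6 h, and incubation continues 18 h at 37 C. Reporter output is measured as One-Glo luminescence.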

[20] = qHTS assay to identify small molecule agonists of the estrogen related receptor (ERR) signaling pathway from Tox21 library (AID 1224849; calls by dose curve; further: nearly all actives have a fitted effect of over 15% in size); conditions: ERR reporter cell line, ONE-Glo luciferase, 18 h; at 92.4 µM (top of the series) unless noted
Summary of the method: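 Quantitative HTS in agonist format: NTP ERR cell line, compounds transferred in DMSO after 6 h plating, 18 h incubation at 37 C, ONE-Glo luminescence endpoint.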
On the % scale 0 is the no-effect control and ±100 the full control effect.

O=C1C(I)=CC(=C(c2cc(I)c(O)c(I)c2)c2ccccc2C(=O)O)C=C1I
active: Potency [11] 34.7 µM
inactive: Potency [1] | Potency [2] | Potency [3] | Potency [4] | Potency [5] | outcome [6] | outcome [7] | Potency [8] | outcome [9] | Potency [10] | Potency [12] | Potency [13]

ClC(Cl)=C(c1ccc(Cl)cc1)c1ccccc1Cl
inactive: Potency [5] | outcome [6] | outcome [7] | Potency [8] | outcome [9] | Potency [10] | Potency [11] | Potency [12] | Potency [13]

O=C(Nc1ccccc1-c1ccc(Cl)cc1)c1cccnc1Cl
active: Potency [5] 41.2 µM
inactive: Potency [2] | Potency [3] | Potency [14] | Potency [15] | Potency [16] | Potency [17] | Potency [18] | Potency [19] | Potency [4] | activity change, positive = activation [20] -31.8% | outcome [6] | outcome [7] | Potency [8] | outcome [9] | Potency [10] | Potency [11] | Potency [12] | Potency [13]

Oc1c(I)cc(I)cc1I
inactive: Potency [4] | activity change, positive = activation [20] -24.5% | Potency [5] | outcome [6] | outcome [7] | Potency [8] | outcome [9] | Potency [10] | Potency [11] | Potency [12] | Potency [13]

CO/C=C(/C(=O)OC)c1ccccc1Oc1cc(Oc2ccccc2C#N)ncn1
active: Potency [1] 41.1 µM | Potency [15] 4.86 µM | Potency [17] 8.31 µM
inactive: Potency [16] | Potency [18] | Potency [19] | activity change, positive = activation [20] -64.5% | Potency [5] | outcome [6] | outcome [7] | Potency [8] | outcome [9] | Potency [10] | Potency [11] | Potency [12] | Potency [13]

Cc1c(N)cccc1[N+](=O)[O-]
inactive: Potency [1] | Potency [3] | Potency [10] | Potency [11] | Potency [12] | Potency [13]

CC(C)(C)c1cc(C(C)(C)C)c(O)c(C(C)(C)C)c1
inactive: Potency [1] | Potency [8] | Potency [10] | Potency [11] | Potency [12] | Potency [13]
active: Potency [4] 101 µM

N#Cc1cc([N+](=O)[O-])ccc1N
inactive: Potency [3] | Potency [4] | activity change, positive = activation [20] -2.3% | Potency [5] | outcome [6] | outcome [7] | Potency [8] | outcome [9] | Potency [10] | Potency [11] | Potency [12] | Potency [13]

O=C(c1ccccc1)C(Cl)Cl
inactive: Potency [4] | activity change, positive = activation [20] -27.3% | Potency [5] | outcome [6] | outcome [7] | Potency [8] | outcome [9] | Potency [10] | Potency [11] | Potency [12] | Potency [13]
active: Potency [3] 24.3 µM

ClC1=C(Cl)[C@]2(Cl)[C@@H]3[C@@H](Cl)[C@H]4O[C@H]4[C@@H]3C1(Cl)C2(Cl)Cl
active: Potency [3] 68.6 µM
inactive: Potency [2] | activity change, positive = activation [20] -26.9% | Potency [5] | outcome [6] | outcome [7] | Potency [8] | outcome [9] | Potency [10] | Potency [11] | Potency [12] | Potency [13]

C[C@]12CC[C@@H](O)C[C@@H]1CC[C@@H]1[C@@H]2CC[C@]2(C)C(=O)CC[C@@H]12
inactive: Potency [4] | Potency [5] | outcome [6] | outcome [7] | Potency [8] | outcome [9]

Cc1ccc2nc3sc(=O)sc3nc2c1
inactive: activity, negative = inhibition [3] 10.1% [at 19 µM] | activation (H2AX phosphorylation) [4] -0.108% [at 31.6 µM] | cytotoxicity [5] 0.753% [at 15.8 µM] | activity change, negative = inhibition [6] -12.7% [at 19 µM] | activity change [7] 2.66% [at 18.9 µM] | caspase activation [8] 0.305% [at 19 µM] | caspase-3/7 activation [9] -0.994% [at 19 µM] | activity change, negative = inhibition [11] 0% [at 23.6 µM] | activity change, negative = inhibition [12] 1.71% [at 23.8 µM] | activity change, negative = inhibition [13] -0.324% [at 23.6 µM]

Nc1ccc([N+](=O)[O-])cc1
inactive: Potency [1] | Potency [16] | Potency [17] | Potency [18] | Potency [19] | Potency [4] | activity change, positive = activation [20] -29.9% | Potency [5] | outcome [6] | outcome [7] | outcome [9] | Potency [10] | Potency [11] | Potency [12] | Potency [13]

O=[N+]([O-])c1c(Cl)c(Cl)cc(Cl)c1Cl
inactive: Potency [2] | Potency [3] | Potency [14] | Potency [15] | Potency [16] | Potency [17] | Potency [18] | Potency [19] | activity change, positive = activation [20] 0.621% | Potency [5] | outcome [6] | outcome [7] | Potency [8] | outcome [9] | Potency [10] | Potency [11] | Potency [12] | Potency [13]

CC(c1ccccc1)(c1ccc(O)cc1)c1ccc(O)cc1
inactive: activity change, positive = activation [20] -53.1% | Potency [5] | outcome [6] | outcome [7] | outcome [9] | Potency [10] | Potency [12] | Potency [13]

COc1ccc(C(c2ccc(OC)cc2)C(Cl)(Cl)Cl)cc1
inactive: Potency [1] | Potency [3] | Potency [14] | Potency [15] | Potency [16] | Potency [17] | Potency [18] | Potency [19] | activity change, positive = activation [20] -35.3% | Potency [5] | outcome [7] | Potency [8] | outcome [9] | Potency [10] | Potency [11] | Potency [12] | Potency [13]

CCN(CC)C(=O)Cl
inactive: Potency [4] | activity change, positive = activation [20] -1.51% | Potency [5] | outcome [6] | outcome [7] | Potency [8] | outcome [9] | Potency [10] | Potency [11] | Potency [12] | Potency [13]

Cc1cc(C(C)(C)c2ccc(O)c(C)c2)ccc1O
inactive: Potency [2] | Potency [4] | activity change, positive = activation [20] -66.8% | Potency [5] | outcome [6] | outcome [7] | outcome [9] | Potency [10] | Potency [11] | Potency [12] | Potency [13]
active: Potency [1] 65.3 µM | Potency [3] 58.2 µM
